Hit rate of the full screen: of about 69,000 compounds, about 8,600 (12%) showed an effect of 50% or more. This is one part of a sample in which strong results are shown more often than they occur.
These compounds were tested on Plasmodium berghei (assay: Screen against P. berghei liver stage (PbLuc), transformed with Luciferase, at 10uM). Settings: tested at 10 uM.
Type: functional, HepG2

Q: Which INHIBITION does the source give for `CC(=O)Nc1nc(C(=O)N2CCCC(n3ccnc3C)C2)cs1` (centres undefined) here?
A: Its INHIBITION is 0.411%.

Q: `Cc1ccc(NC2COC3(CCN(Cc4ccn(C)n4)CC3)C2)nn1` (centres undefined) was tested. Which INHIBITION did it give?
A: Its INHIBITION is -4.99%.

Q: `Cc1cc(C)n(-c2ccc(CNCc3ccc(F)c(F)c3)cn2)n1` was tested. Which INHIBITION did it give?
A: The INHIBITION was 13.05%.

Q: With `Cc1nc[nH]c1C(=O)N1CCC2(CN(C)C(=O)O2)C1` (centres undefined) as the compound, how does the INHIBITION read?
A: The INHIBITION was -11.2%.

Q: Which INHIBITION does the source give for `CCN(CC1CCOC1)C(=O)c1cnc2onc(C)c2c1` (centres undefined) here?
A: The INHIBITION was 34.15%.

Q: With `CCC(C)(CC)NC(=O)COc1nn(C)c2nc(C)cc(C)c12` as the compound, how does the INHIBITION read?
A: Its INHIBITION is 48.1%.

Q: How did the INHIBITION turn out when `O=C(Cc1cccs1)NC1CCN(c2cccc(F)c2)CC1` was run?
A: Its INHIBITION is 4.71%.

Q: For `CNC(=O)c1c(C)cccc1NCc1noc(C2CC2)n1`, which INHIBITION is on record?
A: Its INHIBITION is 74%.

Q: How did the INHIBITION turn out when `Cc1ccc(CNC(C)c2ccc(OCC(=O)NC3CC3)cc2)o1` (centres undefined) was run?
A: The INHIBITION was 40%.

Q: With `O=S1(=O)NC(C2CCN(Cc3ccncc3)CC2)Nc2ccccc21` (centres undefined) as the compound, how does the INHIBITION read?
A: The INHIBITION was 1.5%.

Q: For `Cc1ccc(CNC(=O)c2cc(NC(=O)C3CC3)n(C)n2)o1`, which INHIBITION is on record?
A: The INHIBITION was -8.95%.

Q: With `CC(C)(N)c1cn(C2CCN(c3ncccc3Cl)CC2)nn1` as the compound, how does the INHIBITION read?
A: The INHIBITION was 30.4%.

Q: How did the INHIBITION turn out when `N#Cc1cccc(CN2C[C@H](NC(=O)C3CC3)[C@H]3OCCC[C@H]32)c1` was run?
A: Its INHIBITION is 35.8%.

Q: How did the INHIBITION turn out when `Cc1nc[nH]c1CN1C[C@@H]2OCCN(c3ncccn3)[C@@H]2C1` was run?
A: The INHIBITION was 42.7%.

Q: For `CC(Cn1ccnc1)NC(=O)N1CCCN(Cc2cccs2)CC1` (centres undefined), which INHIBITION is on record?
A: The INHIBITION was 21.5%.

Q: For `CCC[C@@H]1CN(c2cncc(C(=O)N3CCOCC3)n2)C[C@H]1N(C)C`, which INHIBITION is on record?
A: The INHIBITION was -31.7%.

Q: For `CCCn1nc(C)c(CN2CC3(CCOC3)CCC2=O)c1C` (centres undefined), which INHIBITION is on record?
A: Its INHIBITION is 64.5%.

Q: How did the INHIBITION turn out when `CS(=O)(=O)NCCCNCc1cc(F)ccc1Br` was run?
A: Its INHIBITION is 30.2%.

Q: For `CS(=O)(=O)N1CCc2c(cccc2NC(=O)Nc2ccccn2)C1`, which INHIBITION is on record?
A: The INHIBITION was 19.2%.

Q: With `CN1CCN(C(=O)c2nc3c(s2)CCCN3C(=O)C2CC2)CC1` as the compound, how does the INHIBITION read?
A: The INHIBITION was 37.9%.

Q: `O=S(=O)(CC1CCOCC1)NCc1ncc(-c2ccccc2)o1` was tested. Which INHIBITION did it give?
A: Its INHIBITION is 40.6%.

Q: `Cc1ccccc1C(=O)NC[C@@H]1CCN(C(=O)c2cccn2C)C[C@H]1O` was tested. Which INHIBITION did it give?
A: Its INHIBITION is 17.4%.

Q: `CN(C)CC1(O)CCCN(C(=O)CCc2nc3cccnc3n2C)C1` (centres undefined) was tested. Which INHIBITION did it give?
A: Its INHIBITION is 8.64%.

Q: How did the INHIBITION turn out when `CCN(CC)Cc1cn2c(n1)CN(C(=O)Cc1ccsc1)CC2` was run?
A: The INHIBITION was 73.6%.

Q: For `COc1cccc(NC(=O)NC2(c3noc(CN(C)C)n3)CCCC2)c1`, which INHIBITION is on record?
A: The INHIBITION was 16.2%.

Q: Which INHIBITION does the source give for `Cc1ncsc1CN1CCn2c(COc3cccnc3)cnc2C1C` (centres undefined) here?
A: Its INHIBITION is 58.7%.

Q: How did the INHIBITION turn out when `CNC(=O)[C@@H](c1ccccc1OC)N1CCC[C@H]1C(=O)N1CCC1` was run?
A: Its INHIBITION is -37.8%.

Q: `Cc1cnn(CC2CCCN2CC(=O)Nc2cc(C)nn2C)c1` (centres undefined) was tested. Which INHIBITION did it give?
A: The INHIBITION was 38.6%.

Q: How did the INHIBITION turn out when `Cc1ccc(CN2C[C@@H]3COC[C@@H](NS(C)(=O)=O)[C@@H]3C2)o1` was run?
A: Its INHIBITION is -6.02%.

From ChEMBL document CHEMBL4513216, “Probing the Open Global Health Chemical Diversity Library for Multistage-Active Starting Points for Next-Generation Antimalarials” (ACS Infect Dis, 2020)
